Our source for the inhibition values is ChEMBL document CHEMBL3433997, “St. Jude Leishmania screening dataset” (2016).

What all share (format): functional
Assay [1] deals with Solute carrier family 2, facilitated glucose transporter member 1 (Homo sapiens) (UniProt P11166). Kind of assay: ST_JUDE_LEISH: Cytotoxicity at 2uM final concentration against transgenic Leishmania Mexicana promastigotes LmGLUT1 that are glucose transport deficient and complemented with the human glucose transporter GLUT1. Activity is measured by DNA content using SYBR green in vitro.

Assay [2] concerns the target Hexose transporter 1 (Plasmodium falciparum) (UniProt O97467). Description: ST_JUDE_LEISH: Cytotoxicity at 2uM final concentration against transgenic Leishmania Mexicana promastigotes LmPfHT that are glucose transport deficient and complemented with the Plasmodium falciparum hexose transporter. Activity is measured by DNA content using SYBR green in vitro.
In assay [3] the target is Glucose transporter (Leishmania mexicana) (UniProt O61059). Kind of assay: ST_JUDE_LEISH: Cytotoxicity at 2uM final concentration against transgenic Leishmania Mexicana promastigotes LmGT2 that are glucose transport deficient and complemented with the L. Mexicana glucose transporter 2. Activity is measured by DNA content using SYBR green in vitro.

Solute carrier family 2, facilitated glucose transporter member 1 (Homo sapiens), sequence (P11166 whole entry): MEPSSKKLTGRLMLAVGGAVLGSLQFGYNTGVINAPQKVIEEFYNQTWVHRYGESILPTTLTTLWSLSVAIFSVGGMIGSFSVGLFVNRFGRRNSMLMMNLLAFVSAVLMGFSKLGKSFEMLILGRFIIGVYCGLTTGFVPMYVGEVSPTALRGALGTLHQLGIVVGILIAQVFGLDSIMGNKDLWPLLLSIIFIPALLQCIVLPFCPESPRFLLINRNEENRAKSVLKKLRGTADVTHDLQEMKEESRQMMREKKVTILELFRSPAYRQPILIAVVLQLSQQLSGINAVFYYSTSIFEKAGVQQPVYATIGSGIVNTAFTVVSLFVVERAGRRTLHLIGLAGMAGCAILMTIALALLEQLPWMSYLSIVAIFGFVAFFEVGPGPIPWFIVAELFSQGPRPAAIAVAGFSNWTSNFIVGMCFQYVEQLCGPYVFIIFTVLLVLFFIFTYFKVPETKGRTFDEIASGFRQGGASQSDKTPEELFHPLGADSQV

With `O=C(O)c1cccnc1Sc1ccc(Cl)cc1`, the inhibition in assay [1] is -0.75%; in assay [2] it was -0.76%; in assay [3] it was -0.47%.

On to `CC1CCN(CCNC(=O)c2ccc3c(=O)n(Cc4ccc(Cl)cc4)c(=S)[nH]c3c2)CC1`, for which the figures for the inhibition in assay [1], in assay [2] and in assay [3] were 1.28%, 2.93% and 1.91%, respectively.

Regarding `Cc1cc(N)ncc1-c1ccc(NC(=O)Nc2cc(C(F)(F)F)ccc2F)cc1`, the inhibition is 2.41% in assay [1], 2.25% in assay [2] and 1.43% in assay [3].

Consider `COc1ccc(-c2ccc(CNCc3ccccc3)cc2)cc1S(=O)(=O)NCCN1CCCC1`, for which the inhibition in assay [1] is 4.97%; in assay [2], 1.92%; in assay [3], -1.36%.

Take `COc1ccc2nc(/N=C3\NC(c4ccccn4)(c4ccccn4)C(=O)N3C)[nH]c2c1`: the inhibition worked out at 11.7% in assay [1], 11.1% in assay [2] and 9.86% in assay [3].

As to `CN1CCN(CCCN(Cc2ccc(-c3ccc(CNCc4ccc5c(c4)OCO5)cc3)cc2)C(=O)CCC2CCCC2)CC1`, the inhibition is 4.67% in assay [1], 7.78% in assay [2] and 1.18% in assay [3].

Turning to `COc1ccc(NC(=O)/C=C/c2ccc(Cl)c(C(F)(F)F)c2)cc1OCCN(C(C)C)C(C)C`, the inhibition in assay [1] was 11.7%; in assay [2], 8.04%; in assay [3] it was 5.51%.

Regarding `CCOC(=O)N1NC(=O)N(c2ccccc2)C1(c1ccccc1)c1ccccc1`, the inhibition is 2.45% in assay [1], 1.19% in assay [2] and 2.17% in assay [3].

For the compound `N/C(=N\c1cccc(Cc2ccccc2)n1)NCc1ccccc1`, the inhibition in assay [1] was 2.04%; in assay [2], -1.19%; in assay [3] it was 3.21%.

As to `COCc1cc(C)nc2sc(C(=O)Nc3cc(C(C)(C)C)ccc3O)c(N)c12`, the inhibition was 3.32% in assay [1], 2.62% in assay [2] and -0.92% in assay [3].

For `CC(=O)c1cccc(NC(=O)NC2CCN(c3ccnc(Nc4ccc(F)cc4)n3)C2)c1` (stereo not drawn), the figures for the inhibition in assay [1], in assay [2] and in assay [3] were -1.36%, -0.93% and -0.03%, respectively.

As for `O=[N+]([O-])c1ccc(-n2nc(Cc3ccccc3)n(Cc3cccc(F)c3)c2=S)c(C(F)(F)F)c1`, the inhibition was 2.84% in assay [1], 3.14% in assay [2] and -0.25% in assay [3].

As for `N#Cc1ccc2c(c1)CCN(CCC1CCC(NC(=O)/C=C/c3cc(Br)cs3)CC1)CC2` (stereo not drawn), the inhibition is 5.26% in assay [1], 2.93% in assay [2] and -0.56% in assay [3].

As to `O=C(Nc1ccccc1)N1CCOC(CCN2CCC(F)(F)CC2)(c2ccc(Cl)c(Cl)c2)C1` (stereo not drawn), the inhibition in assay [1] came out at 2.76%; in assay [2] it was 4.85%; in assay [3] it was 1.24%.

`CC(C)Cn1ccc2c3c(N)nc(N)nc3ccc21`: the inhibition came to 27.1% in assay [1], 47.5% in assay [2] and 17% in assay [3].

`Cc1ccccc1NC(=O)NC1CCN(CCCCCNC(=O)/C=C/c2ccc(Cl)c(Cl)c2)CC1`: the inhibition in assay [1] came out at 1.77%; in assay [2] it was 2.24%; in assay [3], 1.9%.

With `COc1ccc(S(=O)(=O)NC2CCN(CCCOc3ccnc4cc(Cl)ccc34)C2)cc1OC` (stereo not drawn), the inhibition is 3.41% in assay [1], 3.81% in assay [2] and 2.88% in assay [3].

On to `Fc1cccc(C=NN=c2cc[nH]c3ccc(C(F)(F)F)cc23)c1`, for which the inhibition in assay [1] turned out to be 9.27%; in assay [2] it was 8.79%; in assay [3] it was 5.06%.

On to `CCN(CC)CCCN(C(=O)Nc1c(Cl)cncc1Cl)c1nc(-c2ccc(F)cc2)cs1`, for which the results for the inhibition in assay [1], in assay [2] and in assay [3] were 2.47%, 2.42% and 3.83%, respectively.

Consider `O=C(CCNc1ccnc(NCC2CCCCC2)n1)Nc1ccccc1`, for which the values for the inhibition in assay [1], in assay [2] and in assay [3] were 7.25%, 5.25% and 3.46%, respectively.

As to `CCC(C)NC(=O)CN1CN(c2ccccc2)C2(CCN(C(=O)c3ccc(C(C)(C)C)cc3)CC2)C1=O` (stereo not drawn), the inhibition in assay [1] is 3.34%; in assay [2] it was 2.77%; in assay [3], 1.7%.

Consider `C=CCn1c(=N)c(C(=O)NCc2ccc(F)cc2)cc2c(=O)n3cccc(C)c3nc21`, for which the results for the inhibition in assay [1], in assay [2] and in assay [3] were 3.56%, 3.45% and 2.22%, respectively.

As for `Cc1nc2c(s1)c(=O)cc(CCc1cccc(F)c1F)n2CC(=O)N(Cc1ccc(-c2ccc(C(F)(F)F)cc2)cc1)C1CCN(C(C)C)CC1`, the inhibition turned out to be 1.07% in assay [1], 0.83% in assay [2] and 1.78% in assay [3].

As for `O=C(/C=C/c1ccc(Cl)c(Cl)c1)NCCCCCN1CCCN(C(=O)Nc2ccc(Br)cc2)CC1`, the inhibition in assay [1] came out at 10.6%; in assay [2] it was 10.3%; in assay [3], 10.2%.

Regarding `CCN(CCCN1CCCCC1)c1cc(C)nc(Nc2cc(Cl)cc(Cl)c2)n1`, the inhibition in assay [1] worked out at 0.93%; in assay [2], 2.39%; in assay [3] it was 1.01%.

Consider `COc1ccc(Nc2nccc(N3CCC(NC(=O)C(C)c4ccc(Cl)cc4)CC3)n2)cc1` (stereo not drawn), for which the inhibition in assay [1] stood at 0.43%; in assay [2] it was 0.07%; in assay [3] it was 0.26%.

`O=C(Nc1ccc(Cl)cc1)Nc1ccc(-c2cccc(-c3nc4cc(F)ccc4[nH]3)c2)cc1`: the results for the inhibition in assay [1], in assay [2] and in assay [3] were 2.83%, 4.68% and 3.09%, respectively.

Consider `COc1c(C(=O)NC2CCN(Cc3ccccc3)C2)cnc2ccccc12` (stereo not drawn), for which the inhibition in assay [1] came to 11.8%; in assay [2], 9.19%; in assay [3] it was 8.95%.

As to `COc1cc(NC(=O)/C=C/c2cc(F)cc(F)c2F)cc(OCCN2CCN(CCN3CCOCC3)CC2)c1`, the inhibition in assay [1] was determined as 3.46%; in assay [2] it was 1.58%; in assay [3], 2.54%.

On to `COc1ccc(NC(=O)[C@H](Cc2ccccc2)Nc2cc(C)nc(NCCN3CCCC3)n2)cc1`, for which the values for the inhibition in assay [1], in assay [2] and in assay [3] were 11.2%, 9.21% and 7.49%, respectively.

As for `Brc1cc(Br)c2c(c1)C(NCCCNC1CCNc3c(Br)cc(Br)cc31)CCN2` (stereo not drawn), the figures for the inhibition in assay [1], in assay [2] and in assay [3] were 1.08%, 0.89% and 0.34%, respectively.

For the compound `O=C(Nc1cccc(-c2ccc(-c3nc4cc(F)ccc4[nH]3)s2)c1)c1ccncc1`, the inhibition worked out at 6.59% in assay [1], 5.83% in assay [2] and 3.32% in assay [3].

As to `CCN(CCO)CCCC(C)Nc1ccnc2cc(Cl)ccc12` (stereo not drawn), the values for the inhibition in assay [1], in assay [2] and in assay [3] were 7%, 7.44% and 6.05%, respectively.

`CCn1cc(-c2nc(-c3cc(OC)cc(OC)c3)no2)c(=O)c2ccccc21`: the values for the inhibition in assay [1], in assay [2] and in assay [3] were 12.3%, 6.39% and 2.79%, respectively.

Consider `O=[N+]([O-])c1ccc(N2CCCN(C(=S)Nc3ccc(F)cc3Br)CC2)nc1`, for which the inhibition in assay [1] was 1.6%; in assay [2] it was -0.77%; in assay [3] it was 1.29%.

As for `NC1CCCN(Cc2ccc(-c3cccc(-c4nc5cc(F)ccc5[nH]4)c3)cc2)C1` (stereo not drawn), the figures for the inhibition in assay [1], in assay [2] and in assay [3] were -0.79%, 0.23% and -1.33%, respectively.

Usually inhibition stands for the change of the read-out against control, counted positive when it falls.
